Pf apPOL inh – Pf-apPOL DNA polymerase inhibition. Recombinant Pf-apPOL, molecular beacon fluorescence, 1.5 h. inhibition, % at 10 µM. hit rate 0.25% among 210,000. AID 1794808
mHTT-CaM PPI inh – disrupts binding of mutant huntingtin to calmodulin; hit rate 3.6% among 190,000; inhibition, % at 15 µM; AlphaScreen His-mHTT/GST-CaM binding, luminescence; P42858;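 further: 0% = both proteins with DMSO and 100% = one protein alone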
* marks the source's active call; other numbers are inactive results; i = inactive; x = no result given; ! = repeats disagree. Rows were chosen to be rich in hits. Some 3.5% of all compounds tested hit in one or more screens of this group. No stated cut-off is given here; in the data, active means inhibition above about 50%; inactive means the rest.

SMILES	Pf apPOL inh	mHTT-CaM PPI inh
Cc1cccc(NC(c2ccccn2)c2ccc3ccc(C)nc3c2O)n1 (stereo unspecified)	-3	99*
COCCc1nc(C2CCCN(Cc3cccs3)C2)n[nH]1 (stereo unspecified)	-2	-2
CCC[C@H]1[C@@H](OC(=O)NCc2ccccc2Cl)CC[C@@]23CCCN2C(=O)CCC[C@@H]13	-3	16
Cc1cc(NC(=O)CCCc2ccccc2)nc2c1c(=O)oc1ccccc12	-1	-1
O=C(CSc1oc(-c2ccco2)nc1S(=O)(=O)c1ccccc1)NC1CCCCC1	-1	-2
COc1cccc(-c2oncc2CN2CCN(c3ccccc3)CC2)c1	-1	19
CCC(C(=O)O)N1C(=O)C(=Cc2cccc(OC)c2OC)SC1=S (stereo unspecified)	-19	7
Fc1cccc2c1NC(c1ccc(Cl)cc1)C1CC=CC21 (stereo unspecified)	2	59*
CCC1=NN(C(=O)c2ccncc2)C(O)(c2ccc(Br)cc2)C1 (stereo unspecified)	-2	42
CC(C)c1nc2c(c(=O)n1CC(=O)Nc1ccccc1F)CCN(Cc1ccccc1)C2	-1	9
CC1CC(=O)Nc2c1c(NC(=O)c1cc(-c3ccc(F)cc3)n[nH]1)nn2C (stereo unspecified)	-7	1
Clc1ccc(C2CC(c3cccc(Br)c3)Nc3ncnn32)cc1 (stereo unspecified)	-2	53*
CC(C)C(=O)NC(c1cccs1)c1cc([N+](=O)[O-])c2cccnc2c1O (stereo unspecified)	-5	100*
COc1cccc(NC(c2ccccn2)c2ccc3cccnc3c2O)c1 (stereo unspecified)	-6	99*
Fc1ccc(-c2ccc(CNCc3ccco3)o2)cc1	-2	9
COc1cc(OC)cc(C(=O)N2CC3CC2CC3NC(=O)c2cccs2)c1 (stereo unspecified)	-5	4
O=c1[nH]c2ccccc2n1CCCSc1nccc2ccccc12	-8	100*
COc1cccc(S(=O)(=O)N2CCC(c3noc(-c4cccc(C)c4)n3)CC2)c1	-7	-8
O=C(C1CCCCC1)N1CCC(O)(c2ccccc2)C(N2CCCC2)C1 (stereo unspecified)	-11	51*
CCCn1c(C2CCN(C(=O)C3CCCC3)C2)nc2cccnc21 (stereo unspecified)	-4	-4
CC(=O)c1ccc(NC(=O)CN2CCN(Cc3nc(C(C)(C)C)cs3)CC2)cc1	-2	8
CCCn1ccc2sc(C)c(C(=O)N3CCN(c4ccccc4F)CC3)c2c1=O	-1	43
COc1ccc2c(=O)c(Oc3ccccc3Br)c(C(F)(F)F)oc2c1	9	4
COc1ccc(NC(=O)Nc2cccc(-c3ccc(N4CCOCC4)nn3)c2)cc1OC	-18	50*
O=C(CSCC(=O)N1CCCCC1)Nc1nc(-c2ccc(F)cc2)cs1	-10	18
SMILES	Pf apPOL inh	mHTT-CaM PPI inh
CC(=O)Nc1cc(C(=O)NCc2ccccc2Br)c2ccc(C)nc2c1	33	55*
CCN(CC)c1ccc(C=NCCc2ccccc2)c(O)c1	2	80*
O=C(/C=N/OC(=O)Nc1ccc(Cl)cc1)Nc1ccccc1Br	11	i
COc1cccc(C2=NC(C(C)C)NC(c3ccccc3O)C2)c1 (stereo unspecified)	-6	30
Cc1cc(C)c2ccc(C=O)nc2c1O	-11	69*
CCOc1cccc2c1NC(c1ccc(C(=O)O)cc1)C1CC=CC21 (stereo unspecified)	-6	63*
COc1ccc2nc(SC(=O)c3ccccc3)nc(C)c2c1	-5	100*
Cc1[nH]nc2nc(SCC(=O)NCC3CCCO3)n(-c3ccc(Br)cc3)c(=N)c12 (stereo unspecified)	-6	52*
C=CCn1c(SCC(=O)Nc2ccccc2C(F)(F)F)nnc1-c1cccnc1	-2	-4
COc1cc(C2CC(=O)c3cnc(NC(=O)c4ccccc4)nc3C2)cc(OC)c1OC (stereo unspecified)	-2	-4
COc1cccc2c(NC(=O)c3ccccc3F)cc(C)nc12	2	-3
COc1ccc(OC)c(C2=NOC(C(=O)N3CCC(Cc4ccccc4)CC3)C2)c1 (stereo unspecified)	-4	3
CCc1ccc(NC(=O)C2CCCN(c3nnc4ccccn34)C2)cc1 (stereo unspecified)	-4	56*
O=c1c2ccccc2nc2c3ccccc3c(NCc3ccco3)nn12	-2	65*
CN(C)c1ccc(C(=O)N2CCCCC2)cc1	-2	3
CCOc1ccc(NC(=O)C2CC(=O)N(CCc3c[nH]c4ccc(F)cc34)C2)cc1 (stereo unspecified)	1	16
CC1(C)C2([N+](=O)[O-])CN3CC1([N+](=O)[O-])CN(C2)C3c1cccc([N+](=O)[O-])c1 (stereo unspecified)	3	0
NS(=O)(=O)c1ccc(NC(NC(=O)c2cccs2)C(=O)c2ccccc2)cc1 (stereo unspecified)	8	11
O=C1c2ccccc2C(=O)N1c1ccc(N2C(=O)c3ccccc3C2=O)c(Cl)c1	0	20
Oc1oc(-c2ccc(-c3ccccc3)cc2)nc1C=C1C=Nc2ccccc21	-5	1
COc1nccnc1NC1CCN(C(=O)COc2cccc(C)c2)CC1	-3	-1
Cc1ccc(S(=O)(=O)N2CCC(c3nc4ccncc4n3C)C2)cc1 (stereo unspecified)	-3	4
Cc1ccc(NC(=O)CSc2nc3c(c(=O)n2-c2ccccc2)SCC3)c(C)c1	-2	-16
Cc1c(NC(=O)c2ccccc2F)cccc1-c1nc2cc(Cl)ccc2o1	3	-18
CC1CCN(C(=O)c2ccc3c(c2)CC(=O)N3Cc2cccc(F)c2)CC1	-2	57*
SMILES	Pf apPOL inh	mHTT-CaM PPI inh
CCCCn1c(=N)n(CC(O)COc2ccc(Cl)cc2)c2ccccc21 (stereo unspecified)	2	42
COc1ccc(OC)c(COCC(O)CN2CC(C)CC(C)C2)c1 (stereo unspecified)	-1	-6
Oc1cccc(C2c3cccn3CCCN2Cc2cc(Cl)ccc2O)c1 (stereo unspecified)	-2	100*
CCCCNC(=O)c1cnn2c(C)c(Cc3ccc(F)cc3)c(C)nc12	-4	48
Cc1cc(C)cc(C(=O)N2CCC3(CC2)NC(=O)c2ccc(Cl)cc2N3)c1	-2	6
CCn1c(/C(C#N)=C/c2cccc([N+](=O)[O-])c2)nc2ccccc21	-4	19
CCN1C(=O)/C(=C2\C=Cc3ccccc3N2CC)SC1=Nc1ccccc1	-2	97*
NC(=O)C1CSCCC(=O)N1 (stereo unspecified)	0	-1
COc1ccc(C(CCN2CCCC2)c2c(OC)cc(OC)c3c(-c4ccccc4)cc(=O)oc23)cc1 (stereo unspecified)	-12	98*
O=S(=O)(c1cccs1)n1nnc2ccccc21	-6	84*!
O=C(Nc1nn[nH]n1)c1cc(Cl)ccc1[N+](=O)[O-]	7	8
COC(=O)C(C)Oc1cc(C)cc2oc(=O)cc(-c3ccccc3)c12 (stereo unspecified)	-4	-7
COc1ccc(C(C)NC(C)=O)cc1OC (stereo unspecified)	-6	-8
COc1ccc(CNC(=O)c2cccc(N3CCNC(c4ccccc4)C3)n2)c(OC)c1 (stereo unspecified)	-4	97*
CC(=O)Nc1ccc(C(=O)N2CC3CN(S(=O)(=O)c4cccc(F)c4)CC(C2)O3)cc1	-6	-4
Cc1cc(NC(=O)c2ccc(S(=O)(=O)N(C)C)o2)no1	0	-14
CCCCSc1nnc2c(n1)OC(c1ccncc1)Nc1ccccc1-2 (stereo unspecified)	4	8
COc1cc(N=Cc2nc(-c3ccccc3F)oc2O)c(C(=O)O)cc1OC	2	0
COc1cc(C2CC(=O)Oc3c(C(C)C)ccc(C)c32)cc(OC)c1OC (stereo unspecified)	-5	-9

Screens deposited in PubChem by University of Kansas High Throughput Screening Laboratory.
